In the library only some 4.7% were active in any assay of this set; here they are far more common.
TGFb SMAD3 inh: blocks TGF-b signaling; HepG2 CAGA-GFP TGF-b/SMAD3 reporter, GFP fluorescence, 18 h; TGF-beta stimulated, 500 pg/mL final; AID 588855; 410,000 compounds, 1.2% hits; Potency, µM (series often up to 46.1 µM), actives largely listed as inhibitors; further: nearly all actives have a fitted effect of over 65% in size
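Per well, imaged GFP fluorescence of HEPG2 CAGA-GFP cells gives the signal; cells get compound, then TGF-beta (500 pg/mL final), 18 h at 37 degrees C; %Activity versus -TGF-beta and +DMSO controls.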
ATXN2 expr inh: inhibitors of ATXN2 expression; HEK-293 ATXN2-luciferase reporter, luminescence, 24 h; 360,000 compounds, 0.72% hits; Potency, µM (top dose mostly 57 µM), usual class: inhibitors; further: nearly all actives have a fitted effect of over 55% in size
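qHTS (up to 57 uM final) was run with 24 h compound exposure of reporter cells at 37 °C. Each well was multiplexed: SteadyGlo luminescence measured ATXN2-luciferase expression after a fluorogenic Gly-Phe-AFC viability readout (25 uM final).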
D3 antag: D3 dopamine receptor (human) antagonism. max response, negative = inhibition, %. 360,000 compounds, 2.5% hits. D3R cells, DiscoveRx beta-arrestin luminescence, antagonist mode; hits give low values. P35462; in the data active means max response below about -50%; inconclusive means no clear call, values can overlap the other calls
Target sequence (P35462 whole entry, looked up): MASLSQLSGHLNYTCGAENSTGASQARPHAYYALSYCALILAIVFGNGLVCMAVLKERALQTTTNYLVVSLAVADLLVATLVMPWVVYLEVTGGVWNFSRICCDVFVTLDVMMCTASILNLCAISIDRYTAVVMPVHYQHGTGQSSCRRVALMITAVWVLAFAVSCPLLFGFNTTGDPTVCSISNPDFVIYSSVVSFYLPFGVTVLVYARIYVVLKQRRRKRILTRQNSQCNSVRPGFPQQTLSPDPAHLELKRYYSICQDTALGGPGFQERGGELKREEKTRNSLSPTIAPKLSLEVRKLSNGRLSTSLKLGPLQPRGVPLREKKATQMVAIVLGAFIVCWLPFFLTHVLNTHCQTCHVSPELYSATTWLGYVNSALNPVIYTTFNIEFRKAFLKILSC
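Cells expressing the human receptor were seeded at 1500 cells/well, incubated overnight at 37 degrees C in 5% CO2, then exposed to library compounds with dopamine controls for 90 minutes at 37 degrees C before luminescent detection.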
D3 ag: D3 dopamine receptor (human) agonism; P35462; D3R DiscoveRx beta-arrestin cells, luminescence, 90 min; max activation, %; 410,000 compounds, 0.58% hits; in the data active means max activation above about 30%
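Cells at 1500/well, incubated overnight, then treated with pinned compounds (dopamine as control) for 90 min at 37 degrees C. DiscoveRx reagent added for 30 - 60 minutes at room temperature; luminescence read.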
S2 tox: reduces viability in counter-screen for ATXN expression inhibitors; 400,000 compounds, 0.49% hits; S2 cells (HEK-293 line with an ATXN2-luciferase reporter) viability, CellTiter-Fluor protease fluorescence, 24 h; Potency, µM (top dose mostly 56.7 µM), actives largely listed as cytotoxic; further: nearly all actives have a fitted effect of over 40% in size
HepG2 viability: counter-screen for TGF-b inhibitors: cytotoxicity in HepG2 cells | 410,000 compounds, 0.76% hits | Potency, µM (titrated, usually from 46.1 µM), hits mostly cytotoxic | HepG2 CAGA-GFP viability, ATP luminescence, 18 h | AID 588856
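HepG2 CAGA-GFP cells (1000/well, DMEM with 1% FBS) received compound, then TGF-beta at 500 pg/mL final, and were incubated 18 hours at 37 degrees C. Viability was read by CellTiter-Glo luminescence. Media-only wells were set as complete cell-killing and DMSO as no toxicity.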
A number is an active result. Unless noted, the call rests on the fitted dose curve; in most records, active means well fitted curve in the direction sought with a large enough effect; inconclusive means small, poorly fitted or top-dose-only effect, or another doubt; inactive means no such curve, though single readings can be large; an effect the other way counts as inactive or inconclusive.

`CCCNC(=O)C1(C)CCN(CCC(=O)c2ccc(Br)cc2)C1` (configuration not stated) gave TGFb SMAD3 inh inconclusive, ATXN2 expr inh inactive, D3 antag inactive, D3 ag inactive, S2 tox inactive and HepG2 viability inactive.
CN(C)c1ccc(C=Nc2cncc3ccccc23)cc1 was read as TGFb SMAD3 inh inactive and HepG2 viability inactive.
COc1ccc(CCC(=O)Nc2ccc(-c3noc(-c4ccc(OC)c(OC)c4)n3)cc2)cc1 was read as TGFb SMAD3 inh inactive, ATXN2 expr inh inactive, D3 antag inactive, D3 ag inactive, S2 tox inconclusive and HepG2 viability inactive.
Screening C#Cc1cccc(C(=O)NCc2nc(-c3ccccc3NC(=O)C3CCCO3)oc2C)c1 (configuration not stated) returned S2 tox inactive.
`O=C(Nc1ccc(F)cc1F)C1CCCN1S(=O)(=O)c1cccc2nsnc12` (configuration not stated) gave TGFb SMAD3 inh 16µM, ATXN2 expr inh inactive, D3 antag inactive, D3 ag inactive, S2 tox inactive and HepG2 viability inactive.
CN1C(=CC=C2C=C(I)C(=O)C(I)=C2)C(C)(C)c2ccccc21 was read as TGFb SMAD3 inh inactive, ATXN2 expr inh inactive, D3 antag inactive, D3 ag inactive, S2 tox inconclusive and HepG2 viability inactive.
C=C1C(=O)[C@@]23[C@H](O)C[C@@H]4C(C)(C)CC[C@H](O)[C@]4(C)[C@@H]2C[C@H](O)[C@@H]1[C@H]3O was read as TGFb SMAD3 inh 13µM, ATXN2 expr inh inactive, D3 antag inactive, D3 ag inactive, S2 tox 18µM and HepG2 viability inactive.
O=C(Nc1ccc(S(=O)(=O)N2CCOCC2)cc1)c1ccco1 was read as TGFb SMAD3 inh inactive, ATXN2 expr inh inactive, D3 antag inactive, D3 ag inactive, S2 tox inactive and HepG2 viability inactive.
For CC(C)C[C@H]1COCCS(=O)(=O)N1Cc1ccccc1F the results were TGFb SMAD3 inh inactive, ATXN2 expr inh inactive, D3 antag inactive, D3 ag 42, S2 tox inactive and HepG2 viability inactive.
For COc1cccc(CNc2ncnc3sc(C(=O)N4CCOCC4)c(C)c23)c1OC the results were S2 tox inactive.
For COc1cc(Cl)cc(/C=N\NC(=O)c2ccc3c(c2)OCO3)c1O the results were TGFb SMAD3 inh 11µM, D3 antag inactive, D3 ag inactive and HepG2 viability inactive.
For Cc1ccc(-c2csc(NC(=O)C[n+]3cc(-c4ccccc4)n4c3CCC4)n2)cc1 the results were TGFb SMAD3 inh 22.4µM, ATXN2 expr inh inactive, D3 antag inactive, D3 ag inactive, S2 tox inconclusive and HepG2 viability inactive.
Screening Cc1cccc(N2CCN(CC3CCCCC3)CC2)c1C returned TGFb SMAD3 inh inactive, ATXN2 expr inh inconclusive, D3 antag -97, D3 ag inactive, S2 tox inconclusive and HepG2 viability inactive.
Screening OC1(c2cccc(F)c2)CCN(Cc2ccncc2)CC1 returned TGFb SMAD3 inh inactive, ATXN2 expr inh inactive, D3 antag -78, D3 ag inactive, S2 tox inactive and HepG2 viability inactive.
For COc1ccc(CC(=O)N2CCN(C(=O)c3ccco3)CC2)cc1 the results were TGFb SMAD3 inh inactive, ATXN2 expr inh inactive, D3 antag inactive, D3 ag inactive, S2 tox inactive and HepG2 viability inactive.
For Cc1ccc(N(C)S(=O)(=O)c2cc(-c3cnc(C4CC4)o3)ccc2C)cc1 the results were TGFb SMAD3 inh inactive, ATXN2 expr inh inconclusive, D3 antag inactive, D3 ag inactive, S2 tox inactive and HepG2 viability inactive.
Screening CC(C)Oc1cc(F)ccc1-c1cc(C(=O)NC2CCCCC2)[nH]n1 returned TGFb SMAD3 inh inactive, ATXN2 expr inh inactive, D3 antag inconclusive, D3 ag inactive, S2 tox inconclusive and HepG2 viability inactive.
Screening Cc1ccnc2c(O)cccc12 returned TGFb SMAD3 inh 3.5µM and HepG2 viability 4µM.
For Cc1cccnc1C(c1ccc(F)cc1)N(C)C(=O)C1CCN(CCCOc2ccc(F)cc2)CC1 (configuration not stated) the results were TGFb SMAD3 inh inactive, ATXN2 expr inh inactive, D3 antag -94.1, D3 ag inactive, S2 tox inconclusive and HepG2 viability inactive.
O=Nc1ccc(NOC(=O)c2ccccc2Br)cc1 was read as TGFb SMAD3 inh inactive, ATXN2 expr inh inactive, D3 antag inactive, D3 ag inactive, S2 tox inactive and HepG2 viability inactive.
Cc1ccc(SCC(=O)OCC(=O)N(CC(C)C)c2c(N)n(Cc3ccccc3)c(=O)[nH]c2=O)cc1C was read as TGFb SMAD3 inh 18µM, ATXN2 expr inh inactive, D3 antag inactive, D3 ag inactive, S2 tox inactive and HepG2 viability inactive.
Screening Cc1csc(NC(=O)c2sc3nc4c(c(C(F)(F)F)c3c2N)CCC4)n1 returned ATXN2 expr inh 0.0968µM.
O=C(NCC1Cc2cccc(-c3nccs3)c2O1)c1ccnc(Cl)c1 (configuration not stated) was read as S2 tox inactive.
Screening Cc1ccc2c(/C=C/c3ccc(N(C)C)cc3)ccnc2c1C returned TGFb SMAD3 inh inconclusive and HepG2 viability inactive.
For O=C(CCN1CCc2ccccc2C1)Nc1ccccc1F the results were TGFb SMAD3 inh inactive, ATXN2 expr inh inactive, D3 antag -78, D3 ag inactive, S2 tox inactive and HepG2 viability inactive.
`CCOc1ccc(NCc2cccn2-c2nnc(N3CCC(C(=O)NCCCN4CCCCC4C)CC3)s2)cc1` (configuration not stated) gave TGFb SMAD3 inh inactive, D3 antag inactive, D3 ag inactive, S2 tox inactive and HepG2 viability 20µM.
Screening Cc1ccnc(NC(=O)Nc2ccc(Br)cc2Cl)c1 returned TGFb SMAD3 inh inactive, ATXN2 expr inh inactive, D3 antag -54, D3 ag inactive, S2 tox inactive and HepG2 viability inactive.
`CCOc1ccc(OC(=O)NC(c2ccccc2)C(Cl)(Cl)Cl)cc1` (configuration not stated) gave TGFb SMAD3 inh inactive, ATXN2 expr inh inactive, D3 antag inactive, D3 ag inactive, S2 tox inactive and HepG2 viability inactive.
`O=C(Oc1cccc2cccnc12)c1cccc([N+](=O)[O-])c1` gave TGFb SMAD3 inh inactive, ATXN2 expr inh inactive, D3 antag inconclusive, D3 ag inactive, S2 tox inactive and HepG2 viability inactive.
`Cc1ccc(OCCCSc2nc(-c3ccc(C(C)(C)C)cc3)nc3cc(=O)[nH]n23)cc1C` gave TGFb SMAD3 inh inconclusive, ATXN2 expr inh inactive, D3 ag 33, S2 tox inactive and HepG2 viability inactive.

High-throughput results: PubChem, National Center for Advancing Translational Sciences (NCATS)
